From PubChem BioAssay AID488890 (Southern Research Specialized Biocontainment Screening …, 2010)
Hit rate of the full screen: of about 320,000 compounds, about 1,300 (0.41%) were called active. Not shown: some 3% with an inconclusive outcome. How the calls were made is not given here. These entries were drawn from the full list. Potency and affinity values are given separately.

Test: growth inhibition of non-replicating M. tuberculosis (AID 488890);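 further: plate controls were DMSO cells for no effect and high antibiotic wells for full effect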
Details: Mycobacterium tuberculosis non-replicating, at 25 µM, stronger effect = higher value

Row | SMILES | inhibition
1 | O=C(c1ccccc1)N1CCN(C(=S)NCc2ccco2)CC1 | -12.8%
2 | Cc1cc(/C=N/O)c(C)n1-c1cccc(Cl)c1 | 5.04%
3 | Nc1c(C(=O)Nc2ccc3c(c2)OCCO3)nnn1Cc1cccc(Br)c1 | 1.42%
4 | CCOc1ccc(N=C2NC(=O)C(CC(=O)Nc3ccc(OC)cc3)S2)cc1 (configuration not stated) | 23%
5 | N#Cc1ccc(C23CC4(C2)[C@H](CN(Cc2ccc(-c5ccccc5)cc2)[C@@H]4c2ccccc2)C3c2ccccc2)cc1 (some centres not stated) | 34.9%
6 | CCN(CC)C(=O)CSc1nc(OC)cc(=O)[nH]1 | -3.35%
7 | COC(=O)C1=C(C(=O)OC)[C@@H]2N(Cc3ccccc3)c3ccccc3[C@@]23C[C@@H](CO)N(C(=O)NC2CCCC2)C3=N1 | 39.9%
8 | Cc1ccc(S(=O)(=O)N2CCC(=O)N(CCOC(=O)NCc3ccccc3)CC2)cc1 | 16.1%
9 | O=C(O)c1ccc(N2CC3CC(C2)c2cccc(=O)n2C3)c(NC(=S)Nc2ccc(Br)cc2)c1 (configuration not stated) | 41.1%
10 | O=[N+]([O-])c1ccc(Nc2cccc(F)c2)nc1 | 16.5%
11 | CC1=NN(C(=O)CCc2ccc3c(c2)OCO3)C(O)(C(F)(F)F)C1 (configuration not stated) | -15.8%
12 | CC1=NN(C(=O)c2cccnc2)C(O)(C(F)(F)F)C1 (configuration not stated) | -26.1%
13 | COc1ccc(OCC(=O)N2N=C(C)CC2(O)C(F)(F)F)cc1 (configuration not stated) | 75.8%
14 | O=C(c1ccco1)N1N=C(c2ccncc2)CC1(O)C(F)(F)F (configuration not stated) | -9.67%
15 | CC1=NN(C(=O)c2ccc(Cn3nc(C)cc3C)o2)C(O)(C(F)(F)F)C1 (configuration not stated) | 24.9%
16 | CC1=NN(C(=O)CCc2ccccc2O)C(O)(C(F)(F)F)C1 (configuration not stated) | 74.8%
17 | COc1ccc(CC(=O)N2N=C(C)CC2(O)C(F)(F)F)cc1 (configuration not stated) | 72.4%
18 | CC1=NN(C(=O)c2nn(C)cc2Br)C(O)(C(F)(F)F)C1 (configuration not stated) | 8.53%
19 | COC(=O)c1ccccc1NC(=O)COC(=O)/C=C/c1cccs1 | 18.2%
20 | CC(C)c1ccc(C(O)Cc2nc3ccccc3n2C)cc1 (configuration not stated) | 41.1%
21 | OCCCc1nc2n(n1)C(c1cccs1)C=C(c1ccccc1)N2 (configuration not stated) | 0.31%
22 | CCOC(=O)c1cc([N+](=O)[O-])sc1N | 5.99%
23 | CCn1c(C(=O)O)c(CC(=O)NC2CCCCCC2)c2ccccc21 | 24.3%

Row | SMILES | inhibition
24 | O=C(CSc1ncccn1)NC1CCCc2ccccc21 (configuration not stated) | -8.14%
25 | COc1ccc(CC(=O)N2N=C(C)CC2(O)C(F)(F)F)cc1OC (configuration not stated) | 45.4%
26 | CC1=NN(C(=O)c2cccc(Cn3nc(C)c([N+](=O)[O-])c3C)c2)C(O)(C(F)(F)F)C1 (configuration not stated) | 76.4%
27 | CC1=NN(C(=O)c2ccc(Cn3ccc([N+](=O)[O-])n3)cc2)C(O)(C(F)(F)F)C1 (configuration not stated) | 75.5%
28 | CC1=NN(C(=O)Cn2nc([N+](=O)[O-])cc2C)C(O)(C(F)(F)F)C1 (configuration not stated) | 32.3%
29 | CNC(=S)NNS(=O)(=O)c1ccc(OC)cc1OC | -11%
30 | O=C(CN1CCN(c2ccccc2)CC1)Nc1nccs1 | 5.49%
31 | COc1cccc(N2CCN(CC(=O)Nc3nnc(-c4ccccc4)s3)CC2)c1 | 29.2%
32 | C=CCn1c(=S)[nH]c2cc(C(=O)Nc3ccc(OC)c(OC)c3)ccc2c1=O | -8.59%
33 | O=C(NCCc1ccc(F)cc1)c1cc2ccccc2oc1=O | 47.5%
34 | COc1cccc2cc(C(=O)NCCc3c[nH]c4ccccc34)c(=O)oc12 | 61%
35 | COC(=O)C1=CN(Cc2ccc(OC)cc2)C=C(C(=O)OC)C1c1cc(OC)c(OC)c(OC)c1 | 8.79%
36 | CCCCn1c(=O)c(C(=O)Nc2ccccn2)c(O)c2ccccc21 | 27.8%
37 | CCCCCn1c(=O)c(C(=O)Nc2ccccn2)c(O)c2ccccc21 | 68.9%
38 | CCCCCn1c(=O)c(C(=O)Nc2cc(C)ccn2)c(O)c2ccccc21 | 17.3%
39 | CCCCn1c(=O)c(C(=O)Nc2ccc(C)cn2)c(O)c2ccccc21 | 0.62%
40 | COc1cccc(NC(=O)c2ccnc(N3CCC(C(=O)NCc4ccccc4OC)CC3)c2)c1 | -4.35%
41 | CC(C)(C)C(=O)Nc1c2c(nn1-c1ccccc1)CSC2 | 35%
42 | COc1ccc(OCC(=O)NNC(=O)c2cccnc2)cc1 | 3.8%
43 | COc1cccc(N2CCN(C(=S)Nc3ccc(F)cc3)CC2)c1 | -4.62%
44 | c1ccc(OCCn2c(-c3ccco3)nc3ccccc32)cc1 | 74.4%
45 | c1coc(Cn2c(-c3ccco3)nc3ccccc32)c1 | 6.77%
46 | C=CCSc1nnc2c(n1)OC(C)=Nc1ccc(Br)cc1-2 | 5.66%

Row | SMILES | inhibition
47 | Cc1cc(NC(=O)COC(=O)c2ccccc2S(=O)(=O)N(C)c2ccccc2)no1 | 9.17%
48 | Cc1ccc(C)c(-c2nnc(NC(=O)Cc3ccccc3)o2)c1 | -18%
49 | O=C(COc1ccccc1)Nc1nnc(-c2ccco2)o1 | 19.2%
50 | CC1(C(=O)OCC(=O)Nc2ccccc2)CC1(Cl)Cl (configuration not stated) | 48.2%
51 | O=C(COC(=O)Cc1ccccc1)Nc1nnc(-c2ccccc2)o1 | 10.8%
52 | O=C(CCOc1ccccc1)Nc1nnc(-c2ccc3c(c2)OCCO3)o1 | -7.7%
53 | O=C(Nc1nnc(-c2ccncc2)o1)c1ccccc1F | 21.3%
54 | O=C(Nc1ccc2c(c1)CCC2)c1c(F)cccc1Cl | 1.55%
55 | CS(=O)(=O)c1ccccc1-c1nnc(NC(=O)COc2ccc(Cl)cc2)o1 | 21.8%
56 | COc1ccccc1NC(=O)COC(=O)CCc1ccc(S(=O)(=O)N2CCOCC2)cc1 | 5.51%
57 | CCCCN1CC(COc2ccccc2)OC1=O (configuration not stated) | 72.5%
58 | COc1ccc(Nc2oc(COc3cccc(C)c3)nc2C#N)cc1 | 13.3%
59 | CCN(CC)S(=O)(=O)c1ccc(N2CCCC2)c(NC(=O)c2c(-c3ccccc3)noc2C)c1 | 13.9%
60 | Cc1cccc(C(=O)NCC(=O)OCC(=O)NC2CCCCC2)c1 | -3.75%
61 | O=C(NCc1ccncc1)C(=O)NCC1OCCN1S(=O)(=O)c1cc(F)ccc1F (configuration not stated) | 3.82%
62 | Cc1cccc2c(=O)c(C(=O)NCCCN3CCOCC3)c[nH]c12 | 4.67%
63 | Cc1nnc(SCCn2c(N3CCCCC3)nc3c2c(=O)n(C)c(=O)n3C)s1 | 7.29%
64 | Cc1cnc(NC(=O)c2ccc3c(c2)OCCO3)s1 | 12.1%
65 | O=C(Nc1ccc([N+](=O)[O-])cn1)c1ccc2c(c1)OCO2 | -8.57%
66 | Cc1ccc(C2(c3noc(CN4CCC(C(=O)N5CCOCC5)CC4)n3)CCCC2)cc1 | 14.3%
67 | COC(=O)c1oc2ccc(Br)cc2c1NC(=O)CCCN1C(=O)c2ccccc2C1=O | -12.2%
68 | CC(=O)Oc1ccc(C(=O)Nc2cccc(C(=O)NC(C)(C)C)c2)cc1 | 7.66%
69 | O=C(COc1ccc2c(-c3ccccc3)cc(=O)oc2c1)NCc1ccccn1 | 7.24%

Row | SMILES | inhibition
70 | Cc1nn(-c2ccccc2)c(C)c1CN | 6.26%
71 | CCOc1ccc(C(=O)Oc2ccc(NC(C)=O)cc2)cc1 | 24.7%
72 | CC(=O)Nc1ccc(OC(=O)c2ccc(Cl)cc2)cc1 | 52.1%
73 | Cc1ccc(N2CC(C(=O)Nc3nnc(SCCC4OCCO4)s3)CC2=O)cc1C (configuration not stated) | 27.4%
74 | CCN(CC(=O)NCc1ccc(F)cc1)C(=O)COc1ccc(C)c(C)c1 | 28.3%
75 | COc1ccc(C(=O)O)cc1S(=O)(=O)NC(C)C | -0.91%
76 | Oc1ccc(Br)cc1-c1cc(-c2ccccc2)n[nH]1 | -5.74%
77 | Oc1ccc(Br)cc1-c1cc(-c2ccc(Cl)cc2)n[nH]1 | 13.8%
78 | C1=C(CCNCc2ccccc2)CCCC1 | -4.9%
79 | O=C(NNC(=O)C1CC1c1ccccc1)c1cccc([N+](=O)[O-])c1 (configuration not stated) | 3.57%
80 | O=C(NNc1ccc([N+](=O)[O-])cc1)c1ccco1 | 69.6%
81 | Cc1cc(C(=O)N/N=C/c2ccc[nH]2)no1 | 64.3%
82 | NS(=O)(=O)c1ccc(NNC(=O)c2ccccc2C(=O)O)cc1 | -12.1%
83 | O=C(NC(NNc1ccc([N+](=O)[O-])cc1)(C(F)(F)F)C(F)(F)F)c1ccccc1Cl | 6.68%
84 | O=C(NNC(=O)C1CC1c1ccccc1)c1ccccc1[N+](=O)[O-] (configuration not stated) | -10.3%
85 | Cc1cc(C(=O)N/N=C/c2cccs2)no1 | 33.9%
86 | O=C(O)c1ccccc1C(=O)NNc1ccc(Cl)cc1Cl | 10.7%
87 | CN(c1ccccc1)S(=O)(=O)c1ccc(NC(=S)NC(=O)C2CC2)cc1 | -18.9%
88 | COc1cc(OC)cc(C(=O)N2CCC(C(=O)c3ccc(F)cc3)CC2)c1 | 5.91%
89 | CC(C)[C@@H](C(=O)NC1CC1)N1C(=O)N2CCc3c([nH]c4ccccc34)[C@@]2(C)C1=O | 21%
90 | CC1CCC(NC(=O)CN2CCN(S(=O)(=O)c3cccs3)CC2)CC1 (configuration not stated) | 1.37%
91 | Cc1nc2c(-c3ccc(F)cc3)c(C)nn2c(N2CCOCC2)c1C | 40.1%
92 | O=C(O)CSc1nnc(-c2ccc(Cl)cc2Cl)n1Cc1ccccc1 | -8.24%

Row | SMILES | inhibition
93 | O=C(NC1CCCCC1)C(c1cccs1)N(C(=O)C(F)(F)F)c1ccccc1 (configuration not stated) | 14.2%
94 | Cc1cc(C(=O)NNC(=O)Nc2ccc(Cl)cc2)no1 | -6.49%
95 | Cc1cc(C(=O)NNc2ccc(F)cc2)no1 | 57.1%
96 | Cc1ccc(C)c(C(=O)CCC(=O)Nc2ccc(F)cc2)c1 | 40%
97 | CC(C)OCC(O)CS(=O)(=O)Cc1ccccc1 (configuration not stated) | -5.18%
98 | O=C(c1cccnc1)N1CCC(Oc2ccc(C(=O)N3CCCC(O)C3)cc2)CC1 (configuration not stated) | -34.2%
99 | CSc1cc(C)[nH]c(=O)n1 | -1.97%
100 | CSc1nc(Cl)cc(=O)[nH]1 | 6.5%
101 | O=C(NCC(c1ccco1)N1CCc2ccccc21)c1ccccc1Br (configuration not stated) | 11.1%
102 | Cc1ccc(Cn2c(NS(=O)(=O)c3ccccc3)nc3ccccc32)cc1 | -3.28%
103 | O=C(Nc1nc2ccccc2n1Cc1ccc(Cl)cc1)c1ccco1 | -7.17%
104 | CC(=O)NCCCc1nc2ccccc2n1Cc1ccc(C)cc1 | 1.78%
105 | CC(=O)NCCc1nc2ccccc2n1Cc1ccc(Cl)cc1 | 0.72%
106 | CC(=O)Nc1ccc(-c2nc3cc(Cl)ccc3o2)cc1 | 49.8%
107 | CC/C(=N\NC(N)=O)c1c(O)[nH]c(=O)[nH]c1=O | -25.7%
108 | C/C(Cn1nnc([N+](=O)[O-])n1)=N\NC(=O)c1ccc(C)cc1 | 55.5%
109 | C/C(Cn1nnc([N+](=O)[O-])n1)=N\NC(=O)c1ccc(O)cc1 | 54.4%
110 | Cc1nc2c(sc3nc4c(cc32)COC(C)(C)C4)c(=O)n1Cc1ccccc1 | 8.21%
111 | CCNC(=O)OCC12CC3CC(CC(C3)C1)C2 | 77%
112 | CCCNC(=O)OCCC12CC3CC(CC(C3)C1)C2 | 69.4%
